Luc counter: Counterscreen for Luciferase (Kinase-Glo TM) Inhibition; Luciferin 4-monooxygenase (Photuris pensylvanica), Q27757; Kinase-Glo luciferase, ATP luminescence, 8 min; Potency, µM (top dose mostly 38.3 µM), actives largely listed as inhibitors; actives 0.28% (n = 200,000); also: nearly all actives have a fitted effect of over 60% in size
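Inhibition of Kinase-Glo luciferase light generation was assessed at 10 uM ATP in pH 7.2 imidazole buffer, with luminescence measured after eight minutes at ambient temperature.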
GALK inh: qHTS Assay for Inhibitors of Human Galactokinase (GALK) | Purified GALK, Kinase-Glo residual ATP luminescence | AID 1868, 2009 | P51570 | actives 0.007% (n = 270,000) | Potency, µM (doses to about 57.5 µM), usual class: inhibitors
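Compounds were pin-transferred into ATP buffer (35 uM final), then GALK plus galactose (5 nM, 100 uM final) was added. After 1 h at room temperature, Kinase-Glo Plus was added and luminescence read after 10 min.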
CBFb-RUNX1 inh: qHTS Assay for Compounds Blocking the Interaction Between CBF-beta and RUNX1 for the Treatment of Acute Myeloid Leukemia; AlphaScreen CBFb-His/RUNX1-biotin binding, biochemical; 230,000 tested, under 10 active; Runt-related transcription factor 1 (Homo sapiens) + Core-binding factor subunit beta …; Potency, µM (series often up to 59.8 µM), hits mostly inhibitors
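Proteins preincubated together for 20 min at RT before compound addition; 15 min later, nickel and streptavidin beads were added and left 90 min prior to AlphaScreen measurement.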
Tb PFK block: qHTS Assay to Find Inhibitors of T. brucei phosphofructokinase; ATP-dependent 6-phosphofructokinase (Trypanosoma brucei brucei), O15648; T. brucei PFK, ADP-Glo luminescence; Potency, µM (series often up to 57.5 µM), hits mostly inhibitors; actives 0.17% (n = 330,000); AID 485367, 2010; also: nearly all actives have a fitted effect of over 60% in size
Target sequence (O15648 whole entry, looked up): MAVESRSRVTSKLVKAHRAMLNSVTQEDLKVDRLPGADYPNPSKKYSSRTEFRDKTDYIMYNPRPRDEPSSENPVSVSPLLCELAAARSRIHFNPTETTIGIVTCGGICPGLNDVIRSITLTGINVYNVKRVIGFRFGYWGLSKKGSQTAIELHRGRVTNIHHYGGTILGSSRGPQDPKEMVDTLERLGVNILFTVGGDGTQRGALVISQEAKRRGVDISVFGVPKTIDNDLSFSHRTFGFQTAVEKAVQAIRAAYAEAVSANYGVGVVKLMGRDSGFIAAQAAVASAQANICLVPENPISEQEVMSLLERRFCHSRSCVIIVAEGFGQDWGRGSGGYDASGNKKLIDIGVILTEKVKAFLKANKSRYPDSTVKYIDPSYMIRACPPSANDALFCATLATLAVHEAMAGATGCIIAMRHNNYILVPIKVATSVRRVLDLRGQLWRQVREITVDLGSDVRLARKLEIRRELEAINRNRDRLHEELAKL
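In TEA buffer at pH 8.0 with 5 mM MgCl2, enzyme (1.25 nM) converted F6P (0.5 mM) and ATP (0.1 mM) for 45 min at room temperature. ADP product was read by luciferase luminescence.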
PKM2 act: qHTS Assay for Activators of Human Muscle isoform 2 Pyruvate Kinase | purified PKM2, Kinase-Glo ATP luminescence, activation; response scale: 0% is enzyme alone, no compound | Potency, µM (doses to about 57.5 µM), actives largely listed as activators | AID 1631, 2009 | Pyruvate kinase PKM (Homo sapiens), P14618 | actives 0.34% (n = 260,000); also: nearly all actives have a fitted effect of over 55% in size
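hPK-M2, >95% pure; 0.1 mM ADP / 0.5 mM PEP final; imidazole pH7.2 buffer w/ 7 mM MgCl2, 50 mM KCl; 1 h RT; Kinase-Glo lum. Intermediate enzyme activity for dual inhibitor/activator qHTS.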
HeLa viability: Secondary assay for Activators of Human Pyruvate Kinase M2 isoform - Cell Titer Glo cytotoxicity assay | shares compounds with PKM2 act | HeLa viability, CellTiter-Glo ATP luminescence, 24 h | 230 tested, under 10 active | activity change, negative = cytotoxicity, % at 57.5 µM | AID 1898, 2009
A number is an active result; i = inactive; ? = inconclusive; nt = no result given; [ ] = dose if it differs, or a comment. An excerpt weighted towards active compounds, which were near 0.56% of everything screened. Calls follow the shape of the dose curve; as a rule, active = well fitted curve in the direction sought with a large enough effect; inconclusive = small, poorly fitted or top-dose-only effect, or another doubt; inactive = no such curve, though single readings can be large; an effect the other way counts as inactive or inconclusive.

SMILES	Luc counter	GALK inh	CBFb-RUNX1 inh	Tb PFK block	PKM2 act	HeLa viability
COc1ccc(S(=O)(=O)c2ccc(O)cc2)cc1	i	i	i	i	4.47µM	i
Cc1ccc(F)cc1-c1ccc(C(=O)N=C(N)N)o1	nt	nt	i	nt	nt	nt
O=S(=O)(c1ccccc1)N1CCN(S(=O)(=O)c2ccc3c(c2)OCCO3)CC1	nt	nt	nt	nt	nt	i
O=C(Cc1ccsc1)N1CCN(S(=O)(=O)c2ccccc2F)CC1	nt	nt	nt	i	nt	nt
COc1ccc(CNc2nc(-c3ccccc3OC)nc3ccccc23)c(OC)c1	i	nt	nt	nt	nt	nt
Cc1ccccc1NS(=O)(=O)c1ccc2c(c1)n(C)c(=O)n2C	i	i	i	i	2.51µM	i
O=C(CSc1ccccc1)N1CCN(S(=O)(=O)c2ccccc2F)CC1	nt	i	nt	i	3.16µM	i
CSCC[C@H](N)C(=O)N[C@@H](CO)C(=O)N[C@@H](CCCN=C(N)N)C(=O)N1CCC[C@H]1C(=O)N[C@@H](C)C(=O)N[C@@H](CS)C(=O)N1CCC[C@H]1C(=O)N[C@@H](CC(N)=O)C(=O)N[C@@H](CC(=O)O)C(=O)N[C@@H](CCCCN)C(=O)N[C@@H](Cc1ccc(O)cc1)C(=O)N[C@@H](CCC(=O)O)C(=O)O	nt	nt	i	nt	nt	nt
Cc1nc(-c2ccccc2)c(-c2ccncc2)o1	nt	nt	i	nt	nt	nt
O=[N+]([O-])c1ccc(NCCCNS(=O)(=O)c2ccccc2)c(Cl)c1	i	i	i	i	7.94µM	i
N/C(=N\OC(=O)c1ccc(F)cc1)c1ccc(Br)cc1	i	i	i	i	i	nt
CC#CCN1c2ccccc2[C@]23C[C@@H](C(=O)OC)N(S(=O)(=O)c4ccc([N+](=O)[O-])cc4)C2=NC(C(=O)OC)=C(C(=O)OC)[C@H]13	i[7.66 µM]	nt	i[13.1 µM]	nt	i[11.5 µM]	nt
CC(C)c1ccc(S(=O)(=O)c2cc3cc(Br)ccc3oc2=O)cc1	i	i	i	i	0.562µM	i
COC(=O)N1C2=C(c3ccccc3[C@@H]1CC(=O)Nc1ccc3cc4ccccc4cc3c1)[C@@H]1C(=O)N(c3ccccc3)C(=O)[C@@H]1[C@H](C)C2	i[7.66 µM]	nt	i[13.1 µM]	nt	i[11.5 µM]	nt
CCc1nnc(NC(=O)CSc2nnc3c4ccccc4n(C)c3n2)s1	i	i	i	i	1.41µM	i
CC(C)[C@H](NC(=O)[C@@H](Cc1c[nH]c2ccccc12)NC(=O)[C@H](Cc1ccc(O)cc1)NC(=O)[C@@H](N)CC(=O)O)C(=O)N[C@H](Cc1c[nH]c2ccccc12)C(=O)N[C@H](Cc1c[nH]c2ccccc12)C(=O)N[C@@H](CCCCN)C(N)=O	nt	nt	i	nt	nt	nt
O=C(Nc1ccc2c(c1)nc1n2CCOC1)c1ccco1	i	i	i	i	i	nt
NC(=O)CC(NC(=O)Cc1ccc(Br)cc1)c1ccc(NCCc2ccc(F)cc2)c([N+](=O)[O-])c1 (stereo not given)	nt	i	i	i	?	nt
Cn1c(=O)[nH]c(=O)c2c1nc(SCC(=O)Nc1ccccc1)n2Cc1ccccc1	i	i	i	i	1.58µM	?
O=S(=O)(c1cccc(C(F)(F)F)c1)N1CCN(S(=O)(=O)c2ccc3c(c2)OCCO3)CC1	nt	nt	nt	i	nt	i
CC(O)c1nc2ccccc2n1Cc1nnc(-c2ccc(Cl)cc2)o1 (stereo not given)	i	i	i	i	7.94µM	i
NC(=O)/N=C(\N)NC(=O)c1ccccc1	i[7.66 µM]	nt	nt	nt	nt	nt
Oc1ccc(-c2nc(-c3ccc(O)c(O)c3)cs2)cc1	i	i	i	i	3.16µM	i
CCS(=O)(=O)CCSc1nc(C)cc(C)c1C#N	i	i	i	i	i	nt
COc1ccc2[nH]c(=O)c(-c3noc(-c4ccccc4)n3)cc2c1	i	i	i	i	11.2µM	i
